Reference: PubChem BioAssay (NCATS)
Calls of active or inactive are those of the source. Rule as the data show it: active = potency below about 10 µM; inactive = the rest.

What follows are compounds tested against Lysosomal acid glucosylceramidase (Homo sapiens) (UniProt P04062) (assay: Glucocerebrosidase-p2 (AID 348)). Conditions: purified GBA, blue fluorogenic substrate, 40 min.
From the text: Beta-glucocerebrosidase catalyzes the hydrolysis of beta-glucocerebroside to glucose and ceramide. The inherited deficiency of beta-glucocerebrosidase results in Gaucher disease, which is characterized by a wide variety of symptoms including hepatosplenomegaly, anemia, thrombocytopenia, bony lesions and bone marrow infiltration with characteristic storage cells, known as Gaucher cells. There are also forms of the disorder affecting the central nervous system. Patients with the same genotypes can manifest with diverse clinical presentations and it is believed that improper folding and trafficking of beta-glucocerbrosidase may contribute to the phenotypes observed.
Low molecular weight molecules, acting as chaperones, may potentially restore trafficking of misfolded beta-glucocerebrosidase from the endoplasmic reticulum to the lysosomes, thereby enhancing functional lysosomal beta-glucocerebrosidase activity.
Using normal beta-glucocerebrosidase, an assay was developed to screen for small molecule inhibitors that could potentially act as molecular chaperones on the mutant forms [developed with NIH investigator Dr. Ellen Sidransky#s laboratory]. Two pro-fluorescent substrates were chosen for two screens against a small molecule library. One beta-glucocerebrosidase assay used Resorufin beta-D-Glucopyranoside (Marker Gene Technology Inc.), generating a red fluorescent product. The second assay used […] fluorescent product. The Km for the Resorufin beta-D-Glucopyranoside and Fluorescein di-beta-D-Glucopyranoside were determined to be 71.2 uM and 855 uM, respectively. The IC50 values of Conduritol B Epoxide, a known glucocerebrosidase inhibitor, were determined to be 87.5 uM and 117 uM, respectively. The use of two difference pro-fluorescent substrates in the screens helped to eliminate false positives. All compounds were screened in a titration series resulting in AC50s (e.g., IC50s or EC50s). Data normalization and AC50 calculations were accomplished using GeneData software.
NCGC Assay Protocol Summary
Both enzyme and substrate were diluted in buffer composed of 50mM citric acid/KH2PO4, 10mM sodium taurocholate and 0.01% tween-20 at pH 5.9. The final concentration of the enzyme was 0.2 nM in both assays. The compound library was titrated in 7 to 15 concentrations for the primary screens with a final concentration ranging from 0.6 nM to 50 uM. This particular assay protocol is for the "blue" substrate, and it was performed in 1536-well plate format as follows:
Blue fluorescence substrate assay:
1 uL substrate (final concentration of 80 uM)
Incubate at room temperature (RT) for 40 minutes
3 uL stop solution (1 M NaOH and 1 M glycine in water)
Read the plate in Viewlux plate reader (Ex=365(10) and Em=440(10)).
Potency is read from the fitted curve at half-maximal effect.

Sequence of Lysosomal acid glucosylceramidase (Homo sapiens) (P04062 whole entry, looked up): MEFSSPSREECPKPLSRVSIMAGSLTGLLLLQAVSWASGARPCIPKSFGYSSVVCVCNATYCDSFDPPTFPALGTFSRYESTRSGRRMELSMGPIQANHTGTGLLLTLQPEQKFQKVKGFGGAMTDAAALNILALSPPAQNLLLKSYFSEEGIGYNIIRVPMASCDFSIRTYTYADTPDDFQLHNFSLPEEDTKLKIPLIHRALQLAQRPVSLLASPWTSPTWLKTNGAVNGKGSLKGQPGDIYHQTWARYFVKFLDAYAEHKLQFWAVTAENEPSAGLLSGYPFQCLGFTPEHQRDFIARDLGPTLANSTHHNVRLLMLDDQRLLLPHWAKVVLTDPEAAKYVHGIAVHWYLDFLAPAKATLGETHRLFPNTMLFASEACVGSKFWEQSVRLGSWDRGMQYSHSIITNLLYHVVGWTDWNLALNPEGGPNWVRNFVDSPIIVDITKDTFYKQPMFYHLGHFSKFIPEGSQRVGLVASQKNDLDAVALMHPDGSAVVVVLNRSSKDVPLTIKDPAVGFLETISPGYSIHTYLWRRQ

Potency, inactive:
CSC1(SC2=NCCN2)SC2(NCCN2)S1 > 11.4 µM
c1ccc2cc(-c3cc(-c4cc(-c5ccc6ccccc6c5)on4)no3)ccc2c1 > 11.4 µM
Cc1cc2c(=O)[nH]c(N)nc2nc1C > 11.4 µM
CC1=N[C@@](C)(COC(=O)[C@]2(C)N[C@](C)(CO)CO2)COC1=O > 11.4 µM
O=C(O)c1cccc2cccc(-c3cccc4cccc(C(=O)O)c34)c12 > 11.4 µM
Oc1c([C@H](Nc2ccccn2)c2ccccc2)ccc2cccnc12 > 11.4 µM
N#C/C(=C(\O)C(=O)O)c1ccc(-c2cccc3ccccc23)cc1 > 11.4 µM
COc1cc(-c2[o+]c3cc(O)cc(O)c3cc2O)cc(O)c1O > 11.4 µM
COc1cccc(Nc2ncc3nc(-c4ccccc4)c(=O)n(C4CC4)c3n2)c1 > 11.4 µM
CS[C@]12C(=O)C[C@]3(C)[C@@H](CC[C@@]3(O)C(=O)CO)[C@@H]1CCC1=CC(=O)CC[C@]12C > 11.4 µM
NCCNc1ncnc2ccc(Cl)cc12 11.7 µM
NCCNCC1CCNCC1 > 11.4 µM
CC[C@H]1CC[C@H]2[C@@H]3CC=C4C[C@H](OC(C)=O)[C@@H](N)C[C@@]4(C)[C@H]3CC[C@@]12C > 11.4 µM
Cc1cccc(CNc2ncnc3[nH]ncc23)c1 > 11.4 µM
C[C@](O)(c1ccccc1)c1nccc2ccccc12 > 11.4 µM
CN(C)CN1C(=O)S/C(=C2/C(=O)N(CN(C)C)c3ccccc32)C1=O > 11.4 µM
O=C(O)C1C(C(=O)O)C(C(=O)O)C1C(=O)O (stereo not given) > 11.4 µM
C[N+](C)(C)CC(=O)N/N=C\c1c(O)ccc2ccccc12 > 11.4 µM
Cn1c(=S)c2[nH]c(SCCCc3ccccc3)nc2n(C)c1=O > 11.4 µM
Cc1cc2c(cc1C)NC1=C(N2)O[C@H](c2c[nH]c3ccc(COc4ccccc4)cc23)C1=O > 11.4 µM
C[C@H](CN(C)C)C(=O)c1ccccc1C(=O)O > 11.4 µM
COc1ncc2nc(-c3cc(F)cc(F)c3)c(=O)n(C[C@H]3CCCO3)c2n1 > 11.4 µM
O=C(NCCO)c1ccc(Cl)cc1 > 11.4 µM
Nc1ncnc2nc[nH]c12.Nc1ncnc2nc[nH]c12.[Cl][Pt]([Cl])([Cl])[Cl] > 11.4 µM
O=C1CSC(=S)N1/N=C\c1ccc(Cl)c([N+](=O)[O-])c1 > 11.4 µM
O=C(NCc1cccs1)O[C@H]1C[C@H]2CC[C@@H]1C2 > 11.4 µM
O=C(O)c1cc(-c2ccc(-c3ccc(-c4cc(C(=O)O)c5cc(Cl)ccc5n4)cc3)cc2)nc2ccc(Cl)cc12 > 11.4 µM
O=c1cnc2cnc(Oc3ccccc3)nc2n1Cc1ccc(F)cc1 > 11.4 µM
NCCCc1ccc2oc3ccccc3c2c1 > 11.4 µM
Cc1cc2nc([C@H](C)C(=O)c3ccc(Cl)cc3)c(=O)[nH]c2cc1C > 11.4 µM
CC(C)(C)C1CCC2(CC1)CCN(CCCN1CCOCC1)CC2 > 11.4 µM
CSc1ncnc2c1ncn2CC(=O)[C@H]1CC[C@H]2[C@H]3CCC4=CC(=O)CC[C@@]4(C)[C@@H]3CC[C@@]12C > 11.4 µM
CC(C)C12CC[C@@]3(CC[C@H]4[C@@](C)(CCC[C@]4(C)C(=O)O)[C@@H]3C1)[C@@H](CN)C2 > 11.4 µM
NC(CSS(=O)(=O)O)=N[C@@H]1C[C@H]2CC[C@@H]1C2 > 11.4 µM
CO[C@@H]1/C=C\O[C@@]2(C)Oc3c(C)c(O)c4c(c3C2=O)C(=N[C@H]2CC[C@H](O)O[C@@H]2C)C=C(NC(=O)/C(C)=C\C(=O)[C@@H]2C[C@@H]2[C@@H](O)[C@H](C)[C@@H](O)[C@H](C)[C@H](OC(C)=O)[C@@H]1C)C4=O > 11.4 µM
O=C(O)[C@@H](O)Cc1ccccn1 > 11.4 µM
NCS(=O)(=O)O > 11.4 µM
O=c1cc(CF)[nH]c(=S)[nH]1 > 11.4 µM
CN(C)c1ccc(-c2nc(N3CCNCC3)c3ccccc3n2)cc1 > 11.4 µM
N#C/C(=C\Nc1ccccn1)C(=O)c1ccco1 > 11.4 µM
